RORg inh: inhibitors of mouse ROR gamma transcriptional activity; Drosophila S2 Gal4-RORgamma UAS-luciferase reporter, 20 h; Potency, µM (doses to about 53.6 µM), without a hit: top-dose activity change, negative = inhibition, actives largely listed as inhibitors; 310,000 compounds, 5.4% hits; further: potency means the concentration at half of the fitted maximal effect; on the % scale 0 is the no-effect control and ±100 the full control effect; nearly all actives have a fitted effect of over 60% in size
Target sequence (P51450 whole entry, looked up, the tested form may be a part): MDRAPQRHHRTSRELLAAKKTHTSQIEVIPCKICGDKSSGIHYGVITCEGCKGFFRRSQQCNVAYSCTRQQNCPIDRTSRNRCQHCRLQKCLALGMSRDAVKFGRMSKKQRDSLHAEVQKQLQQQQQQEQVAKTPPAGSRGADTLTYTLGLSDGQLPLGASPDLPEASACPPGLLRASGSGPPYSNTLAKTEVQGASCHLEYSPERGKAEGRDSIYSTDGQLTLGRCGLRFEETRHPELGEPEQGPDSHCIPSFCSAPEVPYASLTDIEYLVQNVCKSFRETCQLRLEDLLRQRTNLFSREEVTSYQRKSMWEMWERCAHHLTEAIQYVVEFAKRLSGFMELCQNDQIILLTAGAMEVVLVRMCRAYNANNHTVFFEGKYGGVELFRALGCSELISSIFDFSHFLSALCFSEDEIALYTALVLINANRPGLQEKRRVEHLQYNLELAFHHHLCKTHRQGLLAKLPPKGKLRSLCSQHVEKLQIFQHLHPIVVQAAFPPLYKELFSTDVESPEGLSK
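Read-out: Photinus luciferase luminescence; inhibitors lower reporter signal. Insect Schneider cells with Gal4-ROR gamma fusion under metallothionein promoter, UAS reporter; 700 uM final copper sulfate induction, 20 hr, ambient temperature.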
Gal4-VP16 FLuc: counter-screen for ROR gamma inhibitors: Gal4-VP16 reporter. Drosophila S2 Gal4-VP16 UAS-luciferase, luminescence, 20 h. 310,000 compounds, 3.5% hits. AID 2546. Potency, µM (top dose mostly 53.6 µM), inactives show at the highest dose activity, negative = inhibition, usual class: inhibitors;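 further: Gal4-VP16 expression switched on by copper sulfate through the metallothionein promoter; potency means the concentration at half of the fitted maximal effect; on the % scale 0 is the no-effect control and ±100 the full control effect; nearly all actives have a fitted effect of over 50% in size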
IL1B secr inh: blocks inflammasome-driven IL-1 beta release; THP-1 LPS/ATP IL-1B secretion, AlphaLISA, 16 h; active compounds read low; activity change, % at 57.5 µM; 360,000 compounds, 4.7% hits; AID 743279; in the data active means activity change below about -50%; inconclusive means mostly about -30% to -49%; further: on the % scale 0 is the no-effect control and ±100 the full control effect
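THP-1 cells pretreated 1 hr with compounds (up to 57.5 uM final), then stimulated with LPS (250 ng/mL final) plus ATP (1.25 mM final); secreted IL-1B measured by AlphaLISA after 16 hr, decreased signal indicating inhibition.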
SW480 rerep: DNA re-replication induction in SW480 cells; SW480 DNA re-replication, Hoechst DNA content imaging, 48 h; Potency, µM (highest dose often 46.1 µM), inactives show top-dose re-replication activation, most hits filed as activators; 340,000 compounds, 1.8% hits; further: potency means the concentration at half of the fitted maximal effect; % of control where 0% means no effect; nearly all actives have a fitted effect of over 55% in size
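Per well, 250 cells were exposed to pinned compound for 48 hr. Nuclear DNA was visualised with Hoechst (40 min, 37 C) and total object intensity recorded by fluorescence scanning.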
MCF10A rereplic: induces DNA re-replication in MCF 10a normal breast cells; 350,000 compounds, 2.9% hits; MCF 10A DNA re-replication, Hoechst nuclear intensity, 48 h; Potency, µM (titrated, usually from 46.1 µM), without a hit: at the top dose activity, positive = re-replication, usual class: activators; AID 624296; further: potency means the concentration at half of the fitted maximal effect; % of control where 0% means no effect; nearly all actives have a fitted effect of over 50% in size
Active calls of the source: *; [ ] = dose if it differs, or a comment. An excerpt weighted towards active compounds, which were near 11% of everything screened. Unless noted, the call rests on the fitted dose curve; in most records, active means well fitted curve in the direction sought with a large enough effect; inconclusive means small, poorly fitted or top-dose-only effect, or another doubt; inactive means no such curve, though single readings can be large; an effect the other way counts as inactive or inconclusive.

`O=C(NC1CC1)c1cn(Cc2ccccc2)nc1-c1ccccc1` gave IL1B secr inh -4, SW480 rerep -49% and MCF10A rereplic -28%.
`CCCCC/C=C\C/C=C\C/C=C\C/C=C\CCCC(=O)NCCCl` gave RORg inh -42% and Gal4-VP16 FLuc -21%.
Screening CCN(CC)c1ccc(N=Cc2c(O)n(-c3ccccc3)c(=O)[nH]c2=O)cc1 returned RORg inh -6%, Gal4-VP16 FLuc -14%, IL1B secr inh 35, SW480 rerep 7% and MCF10A rereplic -1%.
O=C(c1ccccc1F)c1cn(Cc2ccccc2)c2ccccc12 was read as RORg inh inconclusive, Gal4-VP16 FLuc -22%, IL1B secr inh -6, SW480 rerep 17% and MCF10A rereplic 2%.
For O=C(Nc1ccccc1)N1CC2(CCN(C(=O)Oc3ccccc3)CC2)C1 the results were RORg inh -8% and Gal4-VP16 FLuc -10%.
`O=C(Nc1ncc(Cc2ccccc2)s1)C1=NCCN1` gave RORg inh 2µM*, Gal4-VP16 FLuc inconclusive, IL1B secr inh -6, SW480 rerep -2% and MCF10A rereplic -1%.
`COc1cccc(C(c2nnnn2-c2c(C)cccc2C)N2CCC(n3c(=O)[nH]c4ccccc43)CC2)c1OC` (centres undefined) gave IL1B secr inh -84*.
`CC(=O)OC1(C)CC(C)C(=O)C(C(O)CC2CC(=O)NC(=O)C2)C1` (centres undefined) gave IL1B secr inh -109*, SW480 rerep 0% and MCF10A rereplic 17%.
`C[C@H]1CN([C@@H](C)CO)C(=O)c2cccc(NC(=O)c3ccc(-c4nccs4)cc3)c2O[C@@H]1CN(C)C(=O)Nc1cccc2ccccc12` gave IL1B secr inh 0, SW480 rerep -2% and MCF10A rereplic -1%.
C[CH2][Hg][S]c1ccccc1C(=O)O was read as RORg inh 1.1µM*, Gal4-VP16 FLuc 0.63µM*, IL1B secr inh -112*, SW480 rerep 6µM* and MCF10A rereplic 0.92µM*.
For C/C(O)=C(/C#N)C(=O)Nc1cc(Br)ccc1Br the results were RORg inh 9% and Gal4-VP16 FLuc 2%.
For CC1C(=O)OC2C(O)C34C5OC(=O)[C@@]3(OC3OC(=O)[C@H](O)[C@]34C(C(C)(C)C)C5O)[C@]12O (some centres undefined) the results were RORg inh 15% and Gal4-VP16 FLuc -1%.
Screening Nc1c(Br)cc2c3c(cccc13)-c1ccccc1-2 returned IL1B secr inh -18, SW480 rerep inconclusive and MCF10A rereplic inconclusive.
c1cncc(CNCCc2ccc3c(c2)OCO3)c1 was read as IL1B secr inh -6, SW480 rerep -7% and MCF10A rereplic 2%.
`Cn1c(O)c(/C=C2\C=c3ccccc3=NC2=O)c(=O)n(C)c1=O` gave RORg inh 12%, Gal4-VP16 FLuc 8%, IL1B secr inh 39, SW480 rerep -4% and MCF10A rereplic -8%.
Screening COC(C)C(O)(C(=O)OC1=CCN2CC[C@H](O)[C@H]12)C(C)C (some centres undefined) returned RORg inh -11% and Gal4-VP16 FLuc 2%.
Screening CCN(CC)C(=O)/C(Cl)=C(\C)OP(=O)(OC)OC returned RORg inh -26%[10 µM], Gal4-VP16 FLuc -7%, SW480 rerep 1% and MCF10A rereplic 6%.
For C=CC[C@]1(O)CCC2C3CCC4=CCCCC4C3CCC21C (some centres undefined) the results were RORg inh -39%, Gal4-VP16 FLuc 2%, SW480 rerep 5% and MCF10A rereplic 19µM*.
`CCN(CC)c1ccc(/C=C/[N+](=O)[O-])cc1` gave RORg inh 8.9µM*, Gal4-VP16 FLuc -73%, IL1B secr inh -18, SW480 rerep inconclusive and MCF10A rereplic inconclusive.
`CCOC(=O)c1ncc2[nH]c3ccc(OCc4ccccc4)cc3c2c1COC` gave RORg inh -92% and Gal4-VP16 FLuc 4.5µM*.
For O=C1N=NC2=C1c1c3ccccc3c(O)n1CC2 the results were RORg inh 24%, Gal4-VP16 FLuc 3%, IL1B secr inh -21, SW480 rerep -4% and MCF10A rereplic -32%.
Screening O=C(O)C(Cl)(Cl)Br returned RORg inh 4% and Gal4-VP16 FLuc -7%.
`CN(C)C(=O)Oc1ccnc2cc(Cl)ccc12` gave RORg inh 8%, Gal4-VP16 FLuc -18%, IL1B secr inh -73*, SW480 rerep -8% and MCF10A rereplic -12%.
OC(Cn1c2ccccc2c2ccccc21)C[n+]1cccc2ccccc21 (centres undefined) was read as RORg inh 23%, Gal4-VP16 FLuc -3%, IL1B secr inh -68*, SW480 rerep 1% and MCF10A rereplic 0%.
Screening O=C(c1ccc(Cl)cc1)C1CCCN(Cc2cccc3cccnc23)C1 (centres undefined) returned RORg inh inconclusive, Gal4-VP16 FLuc -28%, IL1B secr inh -50*, SW480 rerep -76%[1.84 µM] and MCF10A rereplic 11%.
c1cc2cc(c1)C[n+]1ccc(c3ccccc31)NCc1ccc(cc1)CNc1cc[n+](c3ccccc13)C2 was read as RORg inh 0% and Gal4-VP16 FLuc -19%.
CCCCn1nnnc1C(CCc1ccccc1)N1CCC(n2c(=O)[nH]c3ccccc32)CC1 (centres undefined) was read as IL1B secr inh -56*.
`COc1cc(/C=C/[N+](=O)[O-])ccc1O` gave RORg inh 4.5µM*, Gal4-VP16 FLuc 3.2µM*, IL1B secr inh -65*, SW480 rerep inconclusive and MCF10A rereplic inconclusive.
For O=c1[nH]c(=S)n(-c2cccc(Cl)c2)c(O)c1/C=N/N1CCOCC1 the results were RORg inh -2%, Gal4-VP16 FLuc -1%, IL1B secr inh 7, SW480 rerep 4% and MCF10A rereplic 6%.
For COc1cccc(C(=O)C2CCCN(Cc3cccc(C)n3)C2)c1 (centres undefined) the results were RORg inh inconclusive, Gal4-VP16 FLuc 14µM*, IL1B secr inh 18, SW480 rerep -3% and MCF10A rereplic 15%.
COc1ccc(CNc2oc(-c3cccc4ccccc34)nc2P(=O)(OC)OC)cc1 was read as RORg inh 25%, Gal4-VP16 FLuc -16%, IL1B secr inh -24, SW480 rerep 18µM* and MCF10A rereplic 21µM*.
Screening O=P(O)(O)CN1CCNCCN(CP(=O)(O)O)CCNCC1 returned IL1B secr inh -15, SW480 rerep 4.1µM* and MCF10A rereplic 25%.
